# Source: ChEMBL document CHEMBL1961873, “Compounds: GSK PKIS; Assays: Nanosyn kinase panel” (2012)
# How the values were obtained:
# [1] = biological target: Sphingosine kinase 1 (Homo sapiens) (UniProt Q9NYA1); conditions: at 1 µM;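 note: mean SPHK1 inhibition value reported from the GSK PKIS kinase panel screen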
# [2] = biological target: T1, Sphingosine kinase 2 (Homo sapiens) (UniProt Q9NRA0); conditions: at 0.1 µM
# T1 sequence (whole entry): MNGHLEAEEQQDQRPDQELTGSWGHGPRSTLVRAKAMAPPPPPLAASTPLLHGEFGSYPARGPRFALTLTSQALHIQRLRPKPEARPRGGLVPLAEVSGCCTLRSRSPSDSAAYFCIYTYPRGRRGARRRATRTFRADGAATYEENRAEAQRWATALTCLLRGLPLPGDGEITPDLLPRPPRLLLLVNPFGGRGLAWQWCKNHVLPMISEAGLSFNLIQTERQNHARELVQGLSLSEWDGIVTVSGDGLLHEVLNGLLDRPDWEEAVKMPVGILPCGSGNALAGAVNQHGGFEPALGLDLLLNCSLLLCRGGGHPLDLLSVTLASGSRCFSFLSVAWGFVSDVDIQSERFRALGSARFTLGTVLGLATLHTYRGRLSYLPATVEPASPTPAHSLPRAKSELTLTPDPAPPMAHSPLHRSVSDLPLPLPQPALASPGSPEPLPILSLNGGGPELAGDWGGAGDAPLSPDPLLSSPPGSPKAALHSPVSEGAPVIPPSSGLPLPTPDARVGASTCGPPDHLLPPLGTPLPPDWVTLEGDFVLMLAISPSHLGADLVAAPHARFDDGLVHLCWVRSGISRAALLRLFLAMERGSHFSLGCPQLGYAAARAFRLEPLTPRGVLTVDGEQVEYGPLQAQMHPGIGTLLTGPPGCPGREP
# [3] = biological target: T1, Sphingosine kinase 2 (Homo sapiens); conditions: at 1 µM
# [4] = biological target: Casein kinase II subunit alpha (Homo sapiens) (UniProt P68400); conditions: at 0.1 µM
# [5] = biological target: Casein kinase II subunit alpha (Homo sapiens) (UniProt P68400); conditions: at 1 µM
# [6] = biological target: T2, Inhibitor of nuclear factor kappa-B kinase subunit alpha (Homo sapiens) (UniProt O15111); conditions: at 0.1 µM
# T2 sequence (whole entry): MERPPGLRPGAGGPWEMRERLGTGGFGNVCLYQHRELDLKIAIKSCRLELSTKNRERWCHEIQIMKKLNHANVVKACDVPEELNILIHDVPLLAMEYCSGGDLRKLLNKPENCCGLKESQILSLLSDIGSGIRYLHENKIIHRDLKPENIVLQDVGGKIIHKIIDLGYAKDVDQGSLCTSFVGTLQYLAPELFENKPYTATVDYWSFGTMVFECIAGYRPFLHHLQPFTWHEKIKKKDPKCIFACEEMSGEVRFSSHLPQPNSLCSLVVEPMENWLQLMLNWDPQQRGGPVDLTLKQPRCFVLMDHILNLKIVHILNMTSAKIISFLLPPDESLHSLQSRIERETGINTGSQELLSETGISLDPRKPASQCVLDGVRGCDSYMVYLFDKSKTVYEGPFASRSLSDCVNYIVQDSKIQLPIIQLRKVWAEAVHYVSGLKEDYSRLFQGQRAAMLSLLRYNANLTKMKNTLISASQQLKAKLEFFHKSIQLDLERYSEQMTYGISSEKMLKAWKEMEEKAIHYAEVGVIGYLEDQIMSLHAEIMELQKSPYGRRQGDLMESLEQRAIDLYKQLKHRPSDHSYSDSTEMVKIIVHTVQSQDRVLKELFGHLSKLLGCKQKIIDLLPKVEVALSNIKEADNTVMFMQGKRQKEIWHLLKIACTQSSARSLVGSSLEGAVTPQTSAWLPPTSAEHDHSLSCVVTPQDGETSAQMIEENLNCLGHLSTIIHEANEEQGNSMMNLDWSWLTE
# [7] = biological target: T2, Inhibitor of nuclear factor kappa-B kinase subunit alpha (Homo sapiens); conditions: at 1 µM
# [8] = biological target: T3, Inhibitor of nuclear factor kappa-B kinase subunit beta (Homo sapiens) (UniProt O14920); conditions: at 0.1 µM
# T3 sequence (whole entry): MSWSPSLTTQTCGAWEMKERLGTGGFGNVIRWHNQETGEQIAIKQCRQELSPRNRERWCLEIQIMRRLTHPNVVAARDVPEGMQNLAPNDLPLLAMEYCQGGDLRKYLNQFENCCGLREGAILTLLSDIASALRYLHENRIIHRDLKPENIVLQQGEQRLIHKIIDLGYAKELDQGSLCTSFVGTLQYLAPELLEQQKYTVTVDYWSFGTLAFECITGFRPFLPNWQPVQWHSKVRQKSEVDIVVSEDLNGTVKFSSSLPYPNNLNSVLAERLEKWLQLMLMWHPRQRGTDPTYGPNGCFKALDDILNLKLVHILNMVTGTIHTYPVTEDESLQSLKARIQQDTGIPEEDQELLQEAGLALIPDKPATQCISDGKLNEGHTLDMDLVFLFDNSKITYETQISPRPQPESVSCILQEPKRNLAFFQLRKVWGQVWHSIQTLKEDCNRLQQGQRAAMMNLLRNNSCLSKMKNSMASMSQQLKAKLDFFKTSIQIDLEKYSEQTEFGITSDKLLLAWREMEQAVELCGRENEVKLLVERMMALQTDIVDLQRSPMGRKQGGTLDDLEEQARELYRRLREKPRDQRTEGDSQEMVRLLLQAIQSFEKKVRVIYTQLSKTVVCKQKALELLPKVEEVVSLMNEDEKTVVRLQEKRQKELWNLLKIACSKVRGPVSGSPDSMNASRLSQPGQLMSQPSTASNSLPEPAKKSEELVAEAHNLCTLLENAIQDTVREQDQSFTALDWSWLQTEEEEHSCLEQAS
# [9] = biological target: T3, Inhibitor of nuclear factor kappa-B kinase subunit beta (Homo sapiens); conditions: at 1 µM
# [10] = biological target: T4, Inhibitor of nuclear factor kappa-B kinase subunit epsilon (Homo sapiens) (UniProt Q14164); conditions: at 0.1 µM
# T4 sequence (whole entry): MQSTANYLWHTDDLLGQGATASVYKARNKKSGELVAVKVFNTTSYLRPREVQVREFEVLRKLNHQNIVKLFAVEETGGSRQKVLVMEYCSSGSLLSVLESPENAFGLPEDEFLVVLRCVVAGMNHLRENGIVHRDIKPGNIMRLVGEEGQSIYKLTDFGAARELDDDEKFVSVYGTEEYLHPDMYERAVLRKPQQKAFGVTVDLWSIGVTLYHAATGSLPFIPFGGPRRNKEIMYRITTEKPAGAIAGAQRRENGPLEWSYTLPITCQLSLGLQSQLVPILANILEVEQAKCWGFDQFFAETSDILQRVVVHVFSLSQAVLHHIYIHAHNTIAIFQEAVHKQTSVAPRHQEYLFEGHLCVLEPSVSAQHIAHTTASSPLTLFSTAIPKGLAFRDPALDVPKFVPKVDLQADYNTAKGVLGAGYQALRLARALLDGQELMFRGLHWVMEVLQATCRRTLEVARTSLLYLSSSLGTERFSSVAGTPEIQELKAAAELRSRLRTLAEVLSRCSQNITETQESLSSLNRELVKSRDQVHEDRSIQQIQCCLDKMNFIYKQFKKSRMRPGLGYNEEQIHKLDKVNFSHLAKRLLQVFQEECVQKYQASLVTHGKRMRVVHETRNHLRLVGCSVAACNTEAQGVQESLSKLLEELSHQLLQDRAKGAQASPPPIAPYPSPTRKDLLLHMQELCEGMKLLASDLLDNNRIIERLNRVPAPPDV
# [11] = biological target: T4, Inhibitor of nuclear factor kappa-B kinase subunit epsilon (Homo sapiens); conditions: at 1 µM
# [12] = biological target: T5, Serine/threonine-protein kinase Nek1 (Homo sapiens) (UniProt Q96PY6); conditions: at 0.1 µM
# T5 sequence (whole entry): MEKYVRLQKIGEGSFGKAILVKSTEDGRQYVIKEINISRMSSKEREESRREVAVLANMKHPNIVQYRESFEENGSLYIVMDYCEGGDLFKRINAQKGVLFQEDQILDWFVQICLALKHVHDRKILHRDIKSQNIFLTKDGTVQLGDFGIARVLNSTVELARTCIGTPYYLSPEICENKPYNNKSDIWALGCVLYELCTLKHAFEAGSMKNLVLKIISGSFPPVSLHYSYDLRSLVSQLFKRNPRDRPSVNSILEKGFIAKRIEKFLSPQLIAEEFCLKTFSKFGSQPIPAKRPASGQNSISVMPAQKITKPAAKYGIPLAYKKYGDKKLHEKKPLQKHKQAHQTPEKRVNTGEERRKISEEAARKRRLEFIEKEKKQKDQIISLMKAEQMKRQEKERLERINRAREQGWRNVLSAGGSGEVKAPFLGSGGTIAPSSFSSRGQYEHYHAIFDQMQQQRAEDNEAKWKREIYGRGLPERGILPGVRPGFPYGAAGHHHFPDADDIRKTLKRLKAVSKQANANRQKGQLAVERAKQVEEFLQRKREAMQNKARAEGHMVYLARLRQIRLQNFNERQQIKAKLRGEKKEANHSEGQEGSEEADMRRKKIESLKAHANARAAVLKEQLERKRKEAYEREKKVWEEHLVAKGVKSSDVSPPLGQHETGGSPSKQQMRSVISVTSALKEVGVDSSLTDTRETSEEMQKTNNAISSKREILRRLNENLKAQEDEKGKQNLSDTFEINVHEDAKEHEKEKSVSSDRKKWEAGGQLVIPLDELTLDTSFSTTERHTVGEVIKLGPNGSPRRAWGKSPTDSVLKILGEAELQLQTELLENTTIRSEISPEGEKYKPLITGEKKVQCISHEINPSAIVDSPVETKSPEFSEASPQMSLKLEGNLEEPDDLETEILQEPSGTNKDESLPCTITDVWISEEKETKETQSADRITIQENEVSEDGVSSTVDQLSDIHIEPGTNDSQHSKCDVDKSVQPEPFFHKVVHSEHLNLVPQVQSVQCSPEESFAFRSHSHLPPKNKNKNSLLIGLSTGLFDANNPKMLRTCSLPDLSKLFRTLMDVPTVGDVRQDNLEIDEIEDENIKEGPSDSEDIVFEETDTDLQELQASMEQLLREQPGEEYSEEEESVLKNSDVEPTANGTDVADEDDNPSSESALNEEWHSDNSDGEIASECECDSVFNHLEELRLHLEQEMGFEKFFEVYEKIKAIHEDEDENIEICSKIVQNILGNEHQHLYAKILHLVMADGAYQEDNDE
# [13] = biological target: T5, Serine/threonine-protein kinase Nek1 (Homo sapiens); conditions: at 1 µM
# [14] = biological target: T6, Serine/threonine-protein kinase Nek2 (Homo sapiens) (UniProt P51955); conditions: at 0.1 µM
# T6 sequence (whole entry): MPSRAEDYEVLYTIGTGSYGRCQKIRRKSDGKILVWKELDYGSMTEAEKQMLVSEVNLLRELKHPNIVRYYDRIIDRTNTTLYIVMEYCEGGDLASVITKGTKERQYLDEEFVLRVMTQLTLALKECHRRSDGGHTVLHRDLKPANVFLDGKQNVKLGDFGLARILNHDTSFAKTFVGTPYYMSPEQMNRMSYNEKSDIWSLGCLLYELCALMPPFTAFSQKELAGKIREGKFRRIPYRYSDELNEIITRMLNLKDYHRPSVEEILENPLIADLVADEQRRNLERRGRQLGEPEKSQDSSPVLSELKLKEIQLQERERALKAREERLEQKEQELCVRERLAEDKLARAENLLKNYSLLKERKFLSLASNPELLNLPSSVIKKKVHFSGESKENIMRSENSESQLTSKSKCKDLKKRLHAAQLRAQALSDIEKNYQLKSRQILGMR
# [15] = biological target: T6, Serine/threonine-protein kinase Nek2 (Homo sapiens); conditions: at 1 µM
# [16] = biological target: Serine/threonine-protein kinase Nek6 (Homo sapiens) (UniProt Q9HC98); conditions: at 0.1 µM
# [17] = biological target: Serine/threonine-protein kinase Nek6 (Homo sapiens) (UniProt Q9HC98); conditions: at 1 µM
# [18] = biological target: Serine/threonine-protein kinase Nek7 (Homo sapiens) (UniProt Q8TDX7); conditions: at 0.1 µM
# [19] = biological target: Serine/threonine-protein kinase Nek7 (Homo sapiens) (UniProt Q8TDX7); conditions: at 1 µM
# [20] = biological target: T7, Serine/threonine-protein kinase Nek9 (Homo sapiens) (UniProt Q8TD19); conditions: at 0.1 µM;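 note: reported value is the mean percent inhibition of NEK9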
# T7 sequence (whole entry): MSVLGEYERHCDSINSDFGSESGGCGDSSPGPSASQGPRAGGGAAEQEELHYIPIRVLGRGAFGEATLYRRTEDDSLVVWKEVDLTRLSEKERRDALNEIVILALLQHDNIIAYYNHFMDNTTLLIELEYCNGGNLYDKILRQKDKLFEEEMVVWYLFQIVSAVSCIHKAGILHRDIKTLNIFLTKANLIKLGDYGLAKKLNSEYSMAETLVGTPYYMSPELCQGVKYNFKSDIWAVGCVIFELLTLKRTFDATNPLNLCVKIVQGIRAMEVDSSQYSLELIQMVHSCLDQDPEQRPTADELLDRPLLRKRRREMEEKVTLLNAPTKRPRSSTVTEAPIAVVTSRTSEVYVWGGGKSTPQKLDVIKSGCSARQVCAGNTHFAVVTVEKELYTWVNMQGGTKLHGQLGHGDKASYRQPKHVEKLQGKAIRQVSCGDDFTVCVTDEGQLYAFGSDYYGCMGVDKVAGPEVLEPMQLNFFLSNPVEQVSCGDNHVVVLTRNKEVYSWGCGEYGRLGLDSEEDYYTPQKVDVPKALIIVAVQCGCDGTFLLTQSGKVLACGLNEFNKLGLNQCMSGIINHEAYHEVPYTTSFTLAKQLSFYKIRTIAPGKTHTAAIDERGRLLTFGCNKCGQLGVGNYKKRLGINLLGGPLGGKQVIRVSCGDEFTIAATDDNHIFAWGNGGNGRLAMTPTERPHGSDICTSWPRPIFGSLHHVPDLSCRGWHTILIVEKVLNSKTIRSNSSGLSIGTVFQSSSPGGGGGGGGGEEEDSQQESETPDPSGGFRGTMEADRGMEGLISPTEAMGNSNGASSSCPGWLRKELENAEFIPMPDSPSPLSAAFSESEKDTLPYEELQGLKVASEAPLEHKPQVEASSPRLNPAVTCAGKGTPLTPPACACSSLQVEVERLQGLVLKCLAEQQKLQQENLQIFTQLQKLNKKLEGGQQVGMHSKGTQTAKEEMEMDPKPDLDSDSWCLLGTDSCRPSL
# Serine/threonine-protein kinase Nek6 (Homo sapiens), sequence (Q9HC98 whole entry): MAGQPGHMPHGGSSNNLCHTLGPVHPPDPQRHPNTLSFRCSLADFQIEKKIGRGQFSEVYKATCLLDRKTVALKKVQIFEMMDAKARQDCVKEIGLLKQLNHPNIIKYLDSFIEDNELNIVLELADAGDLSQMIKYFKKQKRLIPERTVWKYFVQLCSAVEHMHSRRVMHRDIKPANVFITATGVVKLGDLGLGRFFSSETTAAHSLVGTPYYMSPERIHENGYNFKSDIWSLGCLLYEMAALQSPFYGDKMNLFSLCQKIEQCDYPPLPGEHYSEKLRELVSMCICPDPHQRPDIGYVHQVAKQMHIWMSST
# Serine/threonine-protein kinase Nek7 (Homo sapiens), sequence (Q8TDX7 whole entry, looked up): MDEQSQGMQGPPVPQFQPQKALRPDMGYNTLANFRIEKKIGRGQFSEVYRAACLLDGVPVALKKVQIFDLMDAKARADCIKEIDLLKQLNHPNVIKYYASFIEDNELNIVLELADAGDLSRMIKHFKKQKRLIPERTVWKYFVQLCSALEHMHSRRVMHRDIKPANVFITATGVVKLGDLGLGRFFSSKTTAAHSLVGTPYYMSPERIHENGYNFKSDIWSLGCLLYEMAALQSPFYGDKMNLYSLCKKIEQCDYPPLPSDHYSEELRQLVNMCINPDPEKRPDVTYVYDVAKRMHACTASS
# Casein kinase II subunit alpha (Homo sapiens), sequence (P68400 whole entry, looked up): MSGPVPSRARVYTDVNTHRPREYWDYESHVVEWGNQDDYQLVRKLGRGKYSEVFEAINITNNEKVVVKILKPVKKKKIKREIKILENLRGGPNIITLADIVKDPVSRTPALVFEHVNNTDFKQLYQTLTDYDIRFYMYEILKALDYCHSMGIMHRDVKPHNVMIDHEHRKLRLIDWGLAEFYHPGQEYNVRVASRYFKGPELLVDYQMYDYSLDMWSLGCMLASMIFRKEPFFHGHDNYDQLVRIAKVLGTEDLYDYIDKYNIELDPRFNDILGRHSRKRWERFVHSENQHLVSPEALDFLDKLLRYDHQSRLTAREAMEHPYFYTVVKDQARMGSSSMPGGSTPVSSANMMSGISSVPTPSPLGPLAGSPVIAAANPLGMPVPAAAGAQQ
# Sphingosine kinase 1 (Homo sapiens), sequence (Q9NYA1 whole entry): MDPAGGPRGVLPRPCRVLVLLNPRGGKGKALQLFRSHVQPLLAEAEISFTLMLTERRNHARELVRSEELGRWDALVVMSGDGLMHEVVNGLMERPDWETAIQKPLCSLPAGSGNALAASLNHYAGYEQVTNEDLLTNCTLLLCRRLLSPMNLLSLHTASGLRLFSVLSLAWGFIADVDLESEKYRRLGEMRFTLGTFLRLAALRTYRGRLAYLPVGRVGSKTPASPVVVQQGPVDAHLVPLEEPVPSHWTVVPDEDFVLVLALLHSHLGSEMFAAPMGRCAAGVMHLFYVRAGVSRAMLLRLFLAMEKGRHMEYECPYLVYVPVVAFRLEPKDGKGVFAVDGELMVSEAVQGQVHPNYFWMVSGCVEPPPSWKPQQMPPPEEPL
smiles,measurement,setting,value
COc1ccc2cc(-c3c(-c4ccncc4)nc(-c4ccc([S+](C)[O-])cc4)n3C)ccc2c1 (stereo not given),inhibition,[1],-3.23%
same,inhibition,[2],-1.61%
same,inhibition,[3],-1.21%
same,inhibition,[4],0.27%
same,inhibition,[5],-4.21%
same,inhibition,[6],3.64%
same,inhibition,[7],0.12%
same,inhibition,[8],3.95%
same,inhibition,[9],3.93%
same,inhibition,[10],4.41%
same,inhibition,[11],4.64%
same,inhibition,[12],1.1%
same,inhibition,[13],1.54%
same,inhibition,[14],3.66%
same,inhibition,[15],3.14%
same,inhibition,[16],0.57%
same,inhibition,[17],-1.38%
same,inhibition,[18],2.77%
same,inhibition,[19],2.17%
same,inhibition,[20],7.56%
